Assay results: PubChem BioAssay (EPA / NIEHS)
Several values for one entry are separate records, joined by “and”; a condition that tells them apart may be missing. Equal entries are not always repeated. Results filed as inconclusive are left out. A structure can be active in one record and inactive in another. Activity calls are given as the source filed them. How the source made its calls, unless noted: active means hit-call score of the fitted dose curve at least 0.9, where 1 is the maximum; inactive means score below 0.9.

How the values were obtained:
[1] = ATG_DR4_LXR_CIS: Attagene CIS-FACTORIAL HepG2 Assay for human Liver X Receptor (LXR), DR4 submotif (AID 2282929); conditions: HepG2 Attagene DR4 cis-reporter, mRNA transcription; actives raise or lower the signal
Summary of the method: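 Readout: reporter transcript fluorescence after RT-PCR and capillary electrophoresis, fitted bidirectionally against DMSO controls. Human HepG2 liver cells carried transiently transfected multiplexed reporter constructs; endogenous transcription factor activity measured 24 h post-dosing.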

[2] = ATG_ISRE_CIS: Attagene CIS-FACTORIAL HepG2 Assay for human Interferon Regulatory Factor 1 (IRF1) binding to an Interferon-Stimulated Response Element (ISRE) (AID 2282948); conditions: HepG2 ISRE cis-reporter (Attagene), mRNA transcription readout; actives raise or lower the signal
Summary of the method: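 Quantitation relies on labelled RT-PCR fragments separated by capillary electrophoresis. Human HepG2 cells bearing cis-promoter reporter constructs were treated 24 h; DMSO served as baseline for bidirectional fitting.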

[3] = ATG_M_06_CIS: Attagene CIS-FACTORIAL HepG2 Assay for M06 Transcription Factor (Internal Marker) (AID 2282950); conditions: HepG2 Attagene CIS-FACTORIAL M06 internal marker reporter; actives raise or lower the signal
Summary of the method: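 Read-out is fluorescence of labelled reporter cDNA fragments resolved by capillary electrophoresis after RT-PCR. Cells: HepG2 carrying transfected cis-promoter reporter units, treated 24 h. Gain or loss of signal fitted relative to DMSO.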

[4] = molecular target: Heat shock factor protein 1 (Homo sapiens) (UniProt Q00613); experiment: ATG_HSE_CIS: Attagene CIS-FACTORIAL HepG2 Assay for human Heat Shock Transcription Factor 1 (HSE) (AID 2282953); conditions: HepG2 HSE cis-reporter, Attagene RNA transcription; actives raise or lower the signal
Summary of the method: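 HepG2, transient MRTU transfection, cis-promoter reporters (endogenous TF activity). 24 h compound. RNA → oligo(dT) RT → PCR → 6-FAM primer extension → HpaI cut → CE. Bidirectional fit vs DMSO.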

[5] = molecular target: Paired box protein Pax-6 (Homo sapiens) (UniProt P26367); experiment: ATG_Pax6_CIS: Attagene CIS-FACTORIAL HepG2 Assay for human Paired Box 6 (PAX6) (AID 2282956); conditions: HepG2 CIS-FACTORIAL PAX6 reporter transcription, RNA readout; actives raise or lower the signal
Summary of the method: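 After twenty-four hours of chemical exposure, transfected HepG2 cells are harvested for RNA. Cis-promoter reporter transcripts are amplified, fluorescently labelled and sized by capillary electrophoresis, with gain and loss of signal scored against DMSO.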

[6] = ATG_SREBP_CIS: Attagene CIS-FACTORIAL HepG2 Assay for human Sterol Regulatory Element Binding (SREBP) (AID 2282962); conditions: HepG2 Attagene cis-factorial SREBP reporter, mRNA; actives raise or lower the signal
Summary of the method: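 Twenty-four hours after chemical dosing of transfected HepG2 cultures, reporter RNA was converted to cDNA, amplified, end-labelled with 6-FAM and resolved by capillary electrophoresis. Responses were fitted relative to DMSO.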

[7] = ATG_TA_CIS: Attagene CIS-FACTORIAL HepG2 Assay for human TA Basal Promoter (AID 2282964); conditions: HepG2 Attagene CIS-factorial TA basal promoter reporter; actives raise or lower the signal
Summary of the method: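 Read-out: fluorescent reporter-transcript fragments resolved by capillary electrophoresis after RT-PCR and HpaI digestion. Source: HepG2 cells carrying transiently transfected multi-reporter cis constructs, treated 24 h. Endpoint fitted bidirectionally relative to DMSO.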

[8] = ATG_TCF_b_cat_CIS: Attagene CIS-FACTORIAL HepG2 Assay for human T-Cell-Factor with beta-catenin (TCF/b-cat) (AID 2282965); conditions: HepG2 TCF/beta-catenin cis-reporter transcription, actives raise or lower the signal
Summary of the method: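 Using capillary electrophoresis as the read-out, labelled reporter cDNA fragments from transiently transfected HepG2 were sized and quantified. Exposure lasted 24 hours; activity in either direction was referenced to DMSO.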

[9] = ATG_TGFb_CIS: Attagene CIS-FACTORIAL HepG2 Assay for human Transforming Growth Factor (TGF) (AID 2282967); conditions: HepG2 Attagene CIS TGFb reporter, mRNA transcription; actives raise or lower the signal
Summary of the method: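 Transient MRTU transfection of HepG2 (FuGene 6). Dose 24 h. TriZol RNA, oligo(dT) RT, PCR, 6-FAM primer extension, HpaI cut, CE. Bidirectional fit, DMSO = baseline.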

[10] = ATG_Oct_MLP_CIS: Attagene CIS-FACTORIAL HepG2 Assay for human Octamer-Binding Transcription Factor (Oct) (AID 2282993); conditions: HepG2 Attagene cis-factorial Oct reporter, mRNA; actives raise or lower the signal
Summary of the method: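 Transient MRTU transfection of HepG2 → 24 h compound treatment → RNA isolation, reverse transcription, PCR → 6-FAM primer extension, HpaI digest → capillary electrophoresis. Activity fitted both directions against DMSO.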

[11] = molecular target: bovine Estrogen Receptor (ER), ESR1 (gene 407238) (UniProt P49884); experiment: NVS_NR_bER: NovaScreen (NVS) Nuclear Receptor Binding Assay for bovine Estrogen Receptor (ER) (AID 2283345; active means hit-call score of the fitted dose curve at least 0.9, where 1 is the maximum;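 further: actives lower the bound radioligand count which means they displace the ER ligand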)
Summary of the method: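 Scintillation counting of displaced radioligand gave the readout; bovine uterine membrane extract supplied the receptor. Measured 18 h post-dose, normalized to DMSO baseline. Single 25 uM duplicate screen preceded concentration-response follow-up.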

[12] = read-out: Interleukin-8 (IL8), CXCL8 (gene 3576); experiment: BSK_3C_IL8: BioMAP Diversity Plus: 3C Assay for Interleukin-8 (IL8) Biomarker Activity (AID 2283020); conditions: primary human endothelial cells (HUVEC); actives raise or lower the signal
Summary of the method: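 Primary human umbilical vein endothelial cells were dosed for 24 h. IL-8 was quantified by ELISA and fitted bidirectionally against DMSO. Cytotoxicity was assessed in parallel cultures by SRB staining at 560 nm.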

[13] = read-out: Thrombomodulin, THBD (gene 7056); experiment: BSK_3C_Thrombomodulin: BioMAP Diversity Plus: 3C Assay for Thrombomodulin Biomarker Activity (AID 2283029); conditions: primary human endothelial cells (HUVEC); actives raise or lower the signal
Summary of the method: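 Human umbilical vein endothelial cells were exposed to chemicals for 24 h; cell-surface thrombomodulin quantified by ELISA, with bidirectional fitting against DMSO baseline.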

[14] = read-out: Vascular endothelial growth factor receptor 2 (Homo sapiens) (UniProt P35968); experiment: BSK_4H_VEGFRII: BioMAP Diversity Plus: 4H Assay for Vascular endothelial growth factor receptor 2 (VEGFR2) Biomarker Activity (AID 2283031); conditions: primary human endothelial cells (HUVEC); actives raise or lower the signal;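 on AC50: cell-surface VEGFR2 protein level quantified by ELISA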
Summary of the method: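 Measured by ELISA after 24 h of compound treatment: VEGFR2 on primary human umbilical vein endothelial cells, fitted in both directions relative to DMSO. Parallel cultures received SRB staining (560 nm) for overt cytotoxicity.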

[15] = read-out: Vascular cell adhesion molecule 1 (VCAM1), VCAM1 (gene 7412); experiment: BSK_CASM3C_VCAM1: BioMAP Diversity Plus: CASM3C Assay for Vascular cell adhesion molecule 1 (VCAM1) Biomarker Activity (AID 2283055); conditions: primary human coronary artery smooth muscle cells; actives raise or lower the signal;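 further: VCAM-1 protein level quantified by ELISA on the cells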
CD40, CD40 (gene 958) = experiment: BSK_SAg_CD40: BioMAP Diversity Plus: SAg Assay for CD40 Biomarker Activity (AID 2283088); conditions: primary human HUVEC with PBMC; actives raise or lower the signal
Summary of the method: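 CD40 is measured by fluorescence ELISA in an endothelial/PBMC primary human co-culture at 24 h post-dose. Fitting is bidirectional, DMSO baseline. Parallel SRB staining (560 nm) flags cytotoxicity.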

[16] = ATG_CRE_CIS: Attagene CIS-FACTORIAL HepG2 Assay for human cAMP Responsive Element (CRE) binding protein 3 (AID 2282926); conditions: HepG2 CRE cis-reporter, Attagene multiplexed mRNA; actives raise or lower the signal
Summary of the method: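 Multiplexed transcription-unit reporters transfected into HepG2; 24 h dosing; RT-PCR/capillary electrophoresis fluorescence read-out; bidirectional fit vs DMSO.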

[17] = ATG_AP_1_CIS: Attagene CIS-FACTORIAL HepG2 Assay for human Activator Protein 1 (AP-1) (AID 2282931); conditions: HepG2 Attagene cis-factorial AP-1 reporter mRNA; actives raise or lower the signal
Summary of the method: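 Reporter transcripts were measured 24 h after dosing by RT-PCR and capillary electrophoresis of fluorescent fragments. Cells: HepG2 carrying transfected cis-regulated reporter constructs reading endogenous factor activity. Gain or loss fitted against DMSO.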

[18] = ATG_NFI_CIS: Attagene CIS-FACTORIAL HepG2 Assay for human Nuclear Factor I (NFI) (AID 2282989); conditions: HepG2 cis-regulatory reporter, NFI response element transcription; actives raise or lower the signal
Summary of the method: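 Transient MRTU transfection of HepG2 → 24 h chemical dosing → total RNA, oligo(dT) RT → PCR, 6-FAM primer extension, HpaI cut → capillary electrophoresis. Endpoint fitted bidirectionally relative to DMSO.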

[19] = ATG_NRF2_ARE_CIS: Attagene CIS-FACTORIAL HepG2 Assay for human Nuclear Factor Erythroid 2 Related Factor 2 (NFR2) response to Antioxidant Response Elements (ARE) (AID 2282992); conditions: HepG2 Attagene ARE/NRF2 reporter, transcription factor activity; actives raise or lower the signal;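 on AC50: reporter mRNA level measured by RT-PCR and capillary electrophoresis fluorescence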
Summary of the method: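 Cis-factorial assay: transfected HepG2 reporter library, 24 h dosing, mRNA readout via RT-PCR/CE; DMSO-referenced bidirectional analysis.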

Measured: AC50

Sequence of bovine Estrogen Receptor (ER), ESR1 (gene 407238) (P49884 whole entry, looked up): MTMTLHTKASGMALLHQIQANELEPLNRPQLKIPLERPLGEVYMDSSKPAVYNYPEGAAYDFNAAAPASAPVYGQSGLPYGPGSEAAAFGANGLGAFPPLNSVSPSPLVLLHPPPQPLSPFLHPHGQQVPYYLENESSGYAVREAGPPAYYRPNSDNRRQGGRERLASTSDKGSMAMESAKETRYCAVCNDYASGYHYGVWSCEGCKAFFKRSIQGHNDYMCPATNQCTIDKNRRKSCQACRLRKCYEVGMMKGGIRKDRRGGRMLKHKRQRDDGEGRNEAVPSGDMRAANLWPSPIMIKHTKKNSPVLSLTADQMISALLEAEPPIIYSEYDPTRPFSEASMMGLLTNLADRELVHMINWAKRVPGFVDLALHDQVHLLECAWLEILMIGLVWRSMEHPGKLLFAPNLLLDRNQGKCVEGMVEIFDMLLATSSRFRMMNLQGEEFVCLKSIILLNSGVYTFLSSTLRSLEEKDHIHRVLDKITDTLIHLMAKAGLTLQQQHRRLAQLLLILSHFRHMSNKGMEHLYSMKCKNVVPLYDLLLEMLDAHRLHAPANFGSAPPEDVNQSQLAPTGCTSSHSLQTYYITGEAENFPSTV
Sequence of Heat shock factor protein 1 (Homo sapiens) (Q00613 whole entry, looked up): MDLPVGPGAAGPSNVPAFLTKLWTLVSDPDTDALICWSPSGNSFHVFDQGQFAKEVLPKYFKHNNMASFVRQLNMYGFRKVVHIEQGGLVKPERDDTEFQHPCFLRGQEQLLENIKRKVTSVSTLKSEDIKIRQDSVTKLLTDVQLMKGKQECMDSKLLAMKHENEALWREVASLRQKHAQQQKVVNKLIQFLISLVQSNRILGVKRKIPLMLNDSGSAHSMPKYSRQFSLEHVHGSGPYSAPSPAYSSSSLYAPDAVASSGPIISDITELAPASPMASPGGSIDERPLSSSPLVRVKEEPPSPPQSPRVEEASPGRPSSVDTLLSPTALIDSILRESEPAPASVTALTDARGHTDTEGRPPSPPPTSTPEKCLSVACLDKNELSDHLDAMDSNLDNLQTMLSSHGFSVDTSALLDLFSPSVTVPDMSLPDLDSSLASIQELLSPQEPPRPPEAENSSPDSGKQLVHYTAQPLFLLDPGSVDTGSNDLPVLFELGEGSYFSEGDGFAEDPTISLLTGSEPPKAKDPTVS
Sequence of Paired box protein Pax-6 (Homo sapiens) (P26367 whole entry, looked up): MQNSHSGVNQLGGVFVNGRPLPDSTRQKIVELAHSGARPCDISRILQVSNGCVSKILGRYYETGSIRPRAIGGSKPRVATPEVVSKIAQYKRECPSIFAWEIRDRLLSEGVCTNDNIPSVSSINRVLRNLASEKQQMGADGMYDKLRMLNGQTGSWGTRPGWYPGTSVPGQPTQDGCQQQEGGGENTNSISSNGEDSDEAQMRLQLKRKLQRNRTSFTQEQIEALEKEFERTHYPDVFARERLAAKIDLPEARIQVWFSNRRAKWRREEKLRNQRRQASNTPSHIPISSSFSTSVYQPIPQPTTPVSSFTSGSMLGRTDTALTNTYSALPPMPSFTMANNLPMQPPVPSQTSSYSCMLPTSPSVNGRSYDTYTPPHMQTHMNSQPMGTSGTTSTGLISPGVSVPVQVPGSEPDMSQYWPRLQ

COc1ccc2ccccc2c1
inactive: [1] | [2] | [3] | [4] | [5] | [6] | [7] | [8] | [9] | [10]

O=[N+]([O-])c1cc[n+]([O-])cc1
inactive: [11]

CCCCC(CC)COC(=O)C=Cc1ccc(OC)cc1 (stereo not given)
inactive: [14] | [15]
active: [12] 30.8 µM and 28.7 µM | [13] 9.77 µM and 8.63 µM | [14] 31.7 µM | [15] 14.9 µM | CD40, CD40 (gene 958) 32.1 µM and 31.9 µM

OC(C(F)(F)F)(C(F)(F)F)C(O)(C(F)(F)F)C(F)(F)F
inactive: [13]
active: [12] 39.9 µM and 45.7 µM | [13] 48 µM | [14] 30 µM and 20.5 µM | [15] 30 µM | CD40, CD40 (gene 958) 35.2 µM and 28.6 µM

C1CN(CCOCCN2CCOCC2)CCO1
inactive: [12] | [13] | [14] | [15] | CD40, CD40 (gene 958)
active: [12] 9.48 µM

CCCCCCOC(=O)CCCCCCCC(=O)OCCCCCC
not listed: [11] | [12] | [13] | [14] | [15] | CD40, CD40 (gene 958)
inactive: all other assays above

CC(=O)CC(=O)OC(C)(C)C
inactive: [11]

CCC[Si](OC(C)=O)(OC(C)=O)OC(C)=O
inactive: [12] | [13] | [14] | [15] | CD40, CD40 (gene 958)

C[Si](C)(C)O[Si](C)(C)O[Si](C)(C)C
not listed: [11] | [12] | [13] | [14] | [15] | CD40, CD40 (gene 958)
inactive: all other assays above

Nc1nc(N)c2nc(-c3ccccc3)c(N)nc2n1
inactive: [11]

CCCC[N+]1(C)CCCC1
not listed: [11] | [12] | [13] | [14] | [15] | CD40, CD40 (gene 958)
inactive: all other assays above

CC/C=C\CCO
not listed: [11] | [12] | [13] | [14] | [15] | CD40, CD40 (gene 958)
inactive: all other assays above

Cc1c(C(N)=O)cc([N+](=O)[O-])cc1[N+](=O)[O-]
active: CD40, CD40 (gene 958) 32.4 µM
inactive: [12] | [13] | [14] | [15] | CD40, CD40 (gene 958)

COc1cc(CNC(=O)CCCC/C=C/C(C)C)ccc1O
active: [13] 15.1 µM | CD40, CD40 (gene 958) 20 µM
inactive: [12] | [13] | [14] | [15] | CD40, CD40 (gene 958)

F[B-](F)(F)F
not listed: [11] | [12] | [13] | [14] | [15] | CD40, CD40 (gene 958)
inactive: all other assays above

CN(C)N=Nc1ccccc1
active: [19] 177 µM
not listed: [11] | [12] | [13] | [14] | [15] | CD40, CD40 (gene 958)
inactive: all other assays above

CC1(O)CSC(C)(O)CS1 (stereo not given)
inactive: [11]

CCCc1c(OCCCCc2nn[nH]n2)ccc(C(C)=O)c1O
active: [6] 37.4 µM | [19] 100 µM
not listed: [11] | [12] | [13] | [14] | [15] | CD40, CD40 (gene 958)
inactive: all other assays above

CC(C)(C)C(=O)C(=O)O
inactive: [11]

CC(=O)O[C@]1(C(C)=O)CC[C@H]2[C@@H]3C=C(C)C4=CC(=O)CC[C@]4(C)[C@H]3CC[C@@]21C
inactive: [11]

O=S(=O)(O)c1cc(Cl)c(Cl)cc1Cl
inactive: [11]

COc1ccc(COC=O)cc1
inactive: [11]

CNC(=O)Nc1ccc(Cl)c(Cl)c1
inactive: [11]

CCCCCCC/C=C/C=O
inactive: [11]

CC(O)(c1ccc(Cl)cc1)c1ccc(Cl)cc1
inactive: [11]

CCC(=O)C(=O)CC
inactive: [11]

Cc1cccc(NC(=S)N(C)C)c1
inactive: [11]

Oc1ccc2c(c1)Cc1ccccc1-2
active: [11] 36.3 µM

CCCCCCCCCCCCN(CCO)CCO
inactive: [11]
